Results taken from PubChem BioAssay (EPA / NIEHS).
Calls of active or inactive are those of the source. The calls were made as follows: active = hit-call score of the fitted dose curve at least 0.9, where 1 is the maximum; inactive = score below 0.9.

Read-out: Transforming Growth Factor (TGFA), TGFA (gene 7039)
Experiment: LTEA_HepaRG_TGFA: Life Technologies and Expression Analysis (LTEA) Assay for Transforming Growth Factor (TGFA) using HepaRG (AID 2283532)
Settings: mRNA level, 48 h; actives raise or lower the signal
Experimental: LTEA_HepaRG is a cell based, multiplexed-readout assay that uses HepaRG, a human liver cell line, with measurements taken at 48 hours after chemical dosing on a 96-well plate.LTEA_HepaRG_TGFA is one of 102 assay component(s) measured in the LTEA HepaRG cell culture assay. It is a marker of Cell proliferation, survival, death.Data from the assay component LTEA_HepaRG_TGFA was analyzed into 1 endpoint. This assay endpoint, LTEA_HepaRG_TGFA, was analyzed with bidirectional fitting relative to DMSO as the negative control and baseline of activity. Using a type of inducible reporter, measures of mRNA induction for gain or loss-of-signal activity can be used to understand regulation of transcription factor activity. To generalize the intended target to other relatable targets, this assay endpoint is annotated to the growth factor intended target family, where the subfamily is EGF-like domain.
A total of 1060 chemcials from the ToxCast library were tested in eight-point concentration-response experiments. Cell culture and cytotoxicity assays were conducted at Thermo Fisher Scientific's Custom Services facility (Madison, WI). A single lot of human HepaRG cells (Thermo Fisher Scientific, Frederick, MD) was used for the cell culture experiments. 96-well format collagen type I coated plates of human HepaRG cells were prepared using established methods. Briefly, cryopreserved HepaRG cells were thawed, plated at a density of approximately 100,000 cells/well in HepaRG Thaw, Plate, and General Purpose media (HPRG770, Thermo Fisher Scientific), and incubated for 48 hours. 0.5% DMSO was selected as vehicle control to balance the requisite need of DMSO in HepaRG cultures to maintain differentiation (for example, baseline metabolism, proportions of hepatocytes vs. cholangiocytes), while enabling further hepatic receptor pathway activation (for example, PXR and CAR) in response to chemical exposure. 48 hours after plating, the culture medium was replaced with HepaRG Serum-Free Incudtion Media. Cells were exposed to each test chemical in duplicate and maintained in CO2 incubators for another 48 hours. Chemical plates were thawed to room temperature and 200x concentrations of treatment groups were prepared. 8-point conentration-reponse curves were made with the highest exposure at 100 uM, followed by half-log dilutions, all in 0.5% DMSO. Each test plate contained variouse controls, induction positive controls (1mM phenobarbital), cytotoxicity positive controls ([…] aflatoxin B1), vehicle controls (0.5% DMSO), and total lysis controls (0.5% DMSO). Cell morphology images were taken using an Essen IncuCyte FLR automated microscope, with six 96-well plates imaged in about 24 minutes. Images were captured and exported and JPEG files. Spent culture media was transfered to black-well plates for the LDH assay, and remaining media was sorted at -80 C for later use. Cells were treated with RLT buffer and frozen until shipped for gene expression analysis. Total RNA was isolated from the cell suspension in 75 uL of Buffer RLT (Qiagen, Germantown, MD 20874) by Quintiles/Expression Analysis (Durham, NC) using a custom isolation procedure. Total RNA from each plate well was transferred to a preamplification plate. Fluidigm's 96.96 Dynamic ArrayTM (Fluidigm, Amsterdam, the Netherlands) technology was used for gene expression analyses by quantitative reverse transcription polymerase chain reaction (qRT-PCR, performed by Quintiles/Expression Analysis, Durham, NC)89. Standard TaqManTM Assays (Applied Biosystems/ThermoFisher Scientific, Foster City, CA) were used to assess the expression of 93 genes selected based on their selectivity and sensitivity to important hepatic receptors known to be modulated by environmental chemicals; importance in human hepatocyte functionality; and hepatotoxicity. […]

Compound | outcome | AC50
NCC1(Cc2noc(=O)[nH]2)CCCCC1 | inactive | 
Cc1ccc(N(C)C)cc1 | inactive | 
Nc1nc(N)c2nc(CNc3ccc(C(=O)N[C@@H](CCC(=O)O)C(=O)O)cc3)cnc2n1 | inactive | 
CCCCCCCCCCCCCCCC | inactive | 
Oc1ccc2ccccc2c1N=Nc1ccccc1 | inactive | 
CC1(C)CC(N=C=O)CC(C)(CN=C=O)C1 (stereo not given) | inactive | 
CCCCCCCCCCCC(=O)OC | inactive | 
CCCCCCOCCO | inactive | 
Cc1cccc(C)c1O | inactive | 
CCCCCC(=O)O | inactive | 
O=c1c(O)c(-c2ccc(O)c(O)c2)oc2cc(O)cc(O)c12 | inactive | 
CCCCCCC(=O)OCC | inactive | 
CCOC(=O)CCC(=O)OCC | inactive | 
CC(=O)Oc1ccccc1C(=O)O | inactive | 
CCCCCCCC=O | inactive | 
CNCc1cc(F)ccc1Oc1ccc(Cl)c(Cl)c1 | inactive | 
C[Si]1(C)O[Si](C)(C)O[Si](C)(C)O[Si](C)(C)O1 | inactive | 
Cc1oc(-c2ccccc2)nc1CCOc1cccc2c1ccn2CCC(=O)O |  | 50 µM (active)
C[C@]12C=CC(=O)C=C1CC[C@@H]1[C@@H]2C(=O)C[C@@]2(C)[C@H]1CC[C@]2(O)C(=O)CO | inactive | 
FC(F)(F)C(F)(F)C(F)(F)C(F)(F)C(F)(F)C(F)(F)CCI | inactive | 

Compound | outcome | AC50
CCCCCCCCCCCCCO | inactive | 
COC(=O)c1ccc(O)cc1 | inactive | 
Cc1cc(=O)[nH]c(=S)[nH]1 | inactive | 
CCCc1cc(=O)[nH]c(=S)[nH]1 | inactive | 
Nc1ccc2c(c1)C(=O)c1ccccc1C2=O | inactive | 
Cc1nc(-c2ccc3c(c2)CCN(CCC2CCC(NC(=O)/C=C/c4ccc(F)cc4)CC2)CC3)no1 (stereo not given) | inactive | 
Cc1ccc2ncccc2c1 | inactive | 
O=c1[nH]cc(F)c(=O)[nH]1 | inactive | 
Cc1nc(C)nc(N2C[C@@H](C)N(c3ccnc([C@@H](C)O)n3)[C@@H](C)C2)n1 | inactive | 
O=C(O)Cc1ccccc1Nc1c(Cl)cccc1Cl | inactive | 
C=CCc1ccc(O)c(OC)c1 | inactive | 
c1cc(-c2ccncc2)ccn1 | inactive | 
CN1CCN(Cc2cc(-c3ccc4[nH]c(=O)oc4c3)co2)[C@@H](c2ccc(F)cc2)C1 | inactive | 
CCNc1cccc(C)c1 | inactive | 
CCOc1ccc2c(c1)C(C)=CC(C)(C)N2 | inactive | 
O=C(O)CCCCC(=O)O | inactive | 
Cc1ccc(C)c(O)c1C | inactive | 
Cc1cccc(Nc2cc(Cl)nc(SCC(=O)O)n2)c1C | inactive | 
CC=Cc1ccc(O)c(OC)c1 | inactive | 
Cc1cccc([N+](=O)[O-])c1C | inactive | 
